Screening results deposited in PubChem BioAssay by National Center for Advancing Translational Sciences (NCATS).
Tb PYK inh – T. brucei pyruvate kinase inhibition | AID 624173 | Q57TT1 | TbPYK enzyme, Kinase-Glo Plus ATP luminescence, 45 min | Potency, µM (titrated, usually from 76.8 µM), usual class: inhibitors | 0.12% of 410,000 active; further: nearly all actives have a fitted effect of over 50% in size
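TbPYK + substrate in 50 mM TEA pH 7.2, 100 mM KCl, 10 mM MgCl2, 0.05% BSA, 0.01% Tween-20; cpd pinned; ADP 130 uM final; 45 min RT; Kinase-Glo Plus 10 min; luminescence endpoint.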
FBPA Giardia inh – blocks Giardia fructose-bisphosphate aldolase activity; Potency, µM (series often up to 59.6 µM), hits mostly inhibitors; purified Giardia FBPA; AID 2451; 0.71% of 290,000 active; further: nearly all actives have a fitted effect of over 55% in size
Target sequence (A8B2U2 whole entry, looked up): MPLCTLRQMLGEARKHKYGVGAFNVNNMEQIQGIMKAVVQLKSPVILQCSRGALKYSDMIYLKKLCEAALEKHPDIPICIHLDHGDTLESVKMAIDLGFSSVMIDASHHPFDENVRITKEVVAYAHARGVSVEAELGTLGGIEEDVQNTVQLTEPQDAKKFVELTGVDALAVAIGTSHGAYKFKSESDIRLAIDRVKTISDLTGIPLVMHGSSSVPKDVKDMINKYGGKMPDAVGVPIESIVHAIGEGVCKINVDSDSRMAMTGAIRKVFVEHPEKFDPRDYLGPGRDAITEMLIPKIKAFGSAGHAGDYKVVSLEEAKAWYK
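Giardia FBPA (40 nM reagent) was preincubated 10 min at RT with compound (up to 57.5 uM final), then substrate plus GAPDH/TPI/NAD/arsenate coupling system with diaphorase/resazurin was added; resorufin fluorescence (525/598 nm) was read after 20 min.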
FMDV antiviral – antivirals against foot and mouth disease virus | FMDV antiviral cell-based qHTS | Potency, µM (top dose mostly 57.9 µM), actives largely listed as inhibitors | 1.2% of 410,000 active | AID 1159524; calls by dose curve; tested in HEK293T cells; further: read-out not given here; nearly all actives have a fitted effect of over 45% in size
Sm TGR inh – blocks Schistosoma mansoni thioredoxin glutathione reductase | Potency, µM (doses to about 114 µM), hits mostly inhibitors | purified TGR, DTNB reduction, TNB absorbance 405 nm | Q962Y6 | 3% of 360,000 active; further: nearly all actives have a fitted effect of over 60% in size
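First, TGR (20 nM dispensed) and NADPH were mixed with compound. Second, a 15 min room-temperature incubation followed. Third, further NADPH and then DTNB were added to start the reaction. Finally, TNB absorbance was monitored kinetically.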
HCMV antiviral – human cytomegalovirus inhibition | activity change, negative = inhibition, % at 57.5 µM | HFF cells, HCMV-luciferase reporter, 72 h; active compounds read low | 4.5% of 410,000 active; in the data active means activity change below about -60%; inconclusive means no clear call, values can overlap the other calls; inactive means above about -39%
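Steps: HFFs plated, 16 h 37C; compounds added; HCMV-luciferase added to MOI 1 PFU/cell; 72 h 37C; OneGlo reagent, 5 min room temperature; luminescence read, normalized to controls.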
RE007 growth inh – less growth of the S. pombe RE007 Vpr strain; Potency, µM (top dose mostly 92.2 µM), usual class: inhibitors; AID 651644; S. pombe RE007 Vpr strain, BacTiter-Glo ATP luminescence, 24 h; 0.21% of 360,000 active; active means well fitted falling curve with a large enough effect; inconclusive means small, poorly fitted or top-dose-only effect; inactive means no such curve, though single readings can be large or run the other way; further: nearly all actives have a fitted effect of over 50% in size
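Fission yeast strain RE007, carrying one chromosomally integrated HIV-1 vpr copy, was seeded at OD 0.01 in PMG+AL medium with 23 nL pinned compound. After 24 h at 30 °C and 99% humidity, viability was read by BacTiter-Glo luminescence.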
Hits are given with their value; - = inactive; ? = inconclusive; . = no result given; ! = not active in a repeat; [ ] = dose if it differs, or a comment. Sampled rows, rich in hits. Any-hit rate of the full collection: about 7.7%. Unless noted, the call rests on the fitted dose curve; in most records, active means well fitted curve in the direction sought with a large enough effect; inconclusive means small, poorly fitted or top-dose-only effect, or another doubt; inactive means no such curve, though single readings can be large; an effect the other way counts as inactive or inconclusive.

SMILES | Tb PYK inh | FBPA Giardia inh | FMDV antiviral | Sm TGR inh | HCMV antiviral | RE007 growth inh
CC(/C=N/NC(=O)c1ccc(Br)cc1)=C\c1ccccc1 | - | - | . | - | -62.8 | -
O=[N+]([O-])/C=C/c1cn(Cc2ccc(Cl)cc2)c2ccccc12 | - | - | 35µM | - | - | -
COc1cccc(Cl)c1NC(=O)N1CCN(c2cc(C)nc3ccccc23)CC1 | - | - | ? | - | -80 | -
CCOc1ccccc1-n1c(CN2CCN(C(=O)c3ccco3)CC2)nc2ccccc2c1=O | - | - | - | 25µM | -105 | -
CCOc1ccc(/C=C/c2nc(C#N)c(Nc3ccc(OCC)cc3)o2)cc1 | - | . | - | - | - | .
COc1ccccc1-n1c(CNC(=O)c2cccc([N+](=O)[O-])c2C)n[nH]c1=S | 7.9µM | - | - | - | - | -
O=C1CC(Cc2ccccc2)C(=O)N1c1ncccn1 (configuration not stated) | - | - | - | 50µM | - | -
CC(=O)N1c2c(cc(Br)cc2S(=O)(=O)N2CCN(c3cccc(Cl)c3)CC2)CC1C (configuration not stated) | - | . | - | - | - | .
O=[N+]([O-])/N=C1\NCCN1Cc1ccc(Cl)nc1 | . | . | - | . | . | .
CC(C)[C@@H](CC(=O)N[C@@H]1CCCC[C@H]1C(=O)N[C@H](CC(=O)N[C@@H](CCC(=O)O)CC(=O)O)Cc1ccccc1)NC(=O)C[C@H](Cc1ccccc1)NC(=O)[C@@H]1CCCC[C@H]1N | . | - | . | . | . | .
CCN1CCN(C(=S)c2ccc(Cl)cc2)CC1 | ? | 3.97µM | - | - | - | -
COc1ccccc1CNC(=O)Cn1c(=O)ccc2cc(S(=O)(=O)N3CCCC3)ccc21 | - | . | - | - | - | .
CC(=O)Nc1ccc(C(=O)NNC(=O)c2cccs2)cc1 | - | - | - | - | -66.7 | -
CCC(C)NC(=O)COC(=O)c1csc2c1CCCC2 (configuration not stated) | - | - | 3.5µM | - | - | -
Cc1ccc(S(=O)(=O)CCc2nnc(NC(=O)CCl)s2)cc1C | - | - | - | 5µM | -78 | -
CC1=NN(c2cccc(C(=O)O)c2)C(=O)/C1=C\C=C/c1ccccc1 | ? | - | 10µM | 11.2µM | - | -
CN(c1ccccc1)c1ccc(/C=C/[N+](=O)[O-])cc1 | - | - | 16µM | - | -99 | ?
O=C1C(=Cc2ccccc2[N+](=O)[O-])Cc2ccccc21 | - | . | ? | . | -96 | 2.5µM
O=[N+]([O-])c1ccc2c(c1)Cc1cc(F)ccc1-2 | - | . | - | . | -94 | -
Cc1ccc(-c2nc3ncccc3o2)cc1NC(=O)COc1ccc(C(C)C)cc1 | - | . | ? | - | - | .
CC(NC(=O)CCCC1=NS(=O)(=O)c2ccccc2N1)c1ccccc1 (configuration not stated) | - | . | - | - | - | .
CN(C)c1ccc(-c2cc(N(C)Cc3ccco3)ncn2)cc1 | . | - | - | . | . | .
O=C1C(N2CCOCC2)=C(n2nnc3ccccc32)C(=O)c2ccccc21 | - | ? | 10µM | ? | -100 | -
COc1ccc(OC)c(C(=O)N2CCc3c(cnc(C)c3CNS(=O)(=O)N(C)C)C2)c1 | . | . | - | . | . | .
COc1ccc2c(c1)-c1nc(-n3ncc(C(=O)NC(C)(C)CO)c3C3CC3)ncc1CC2 | . | . | - | . | . | .
SMILES | Tb PYK inh | FBPA Giardia inh | FMDV antiviral | Sm TGR inh | HCMV antiviral | RE007 growth inh
COc1ccc(NC(=O)CN2C(=O)COc3ccc(S(=O)(=O)Nc4ccccc4)cc32)cc1 | - | . | - | - | - | .
CCOc1ccc(-c2cc(C(=O)NCCc3ccc(OC)c(OC)c3)c3c(-c4ccc(F)cc4)[nH]nc3n2)cc1 | - | . | - | - | -92 | .
Cc1ccc(-c2noc(-c3ccc(NCc4ccco4)c([N+](=O)[O-])c3)n2)cc1 | - | . | - | - | - | .
COC(=O)CCCC1=CC2=C(c3ccccc3)C(=O)C(C)(OC(=O)C3CCCC3)C(=O)C2=CN1CCN1CCOCC1 (configuration not stated) | - | ? | - | 35µM | - | -
CCOc1ccc(N(C(=O)c2ccc(C)cc2)S(=O)(=O)c2ccc3c(c2)n(C)c(=O)n3C)cc1 | - | . | - | - | - | .
O=C(CN1C(=O)CCS(=O)(=O)c2ccccc21)NCc1ccccc1 | - | - | - | - | - | -
COc1ccc(NC(=O)c2sc3nc4n(c(=O)c3c2C)CCC4)c(OC)c1 | - | . | - | - | - | .
O=c1[nH]c2cc3c(cc2cc1CN(Cc1ccccc1)Cc1nnnn1Cc1ccco1)OCCO3 | - | ? | - | 8.9µM | - | -
CCOC(=O)N1CCN(c2ccnc3cc(Cl)ccc23)CC1 | - | - | - | - | -62.5 | -
Cc1cc(C=C2C(=O)c3ccccc3C2=O)c(C)n1-c1ccc(C(=O)O)cc1 | - | ? | - | - | - | -
COc1ccc(C2C(=O)N(C3CCC(C)CC3)CC(=O)N2CCC2=CCCCC2)cc1OC (configuration not stated) | - | . | - | - | - | .
CCOC(=O)N1CCN(C(=O)c2ccc(CSc3ccc(Cl)cc3)cc2)CC1 | - | - | 25.1µM | - | -71.2 | -
N#CC1=C(N)OC2=C(CCC/C2=C/c2ccoc2)C1c1ccoc1 (configuration not stated) | . | - | . | 18µM | . | .
CCNc1ccc(Br)cc(C(=O)/C=C/c2ccccc2Cl)c1=O | - | . | ? | . | -103 | -
COc1ccc(C=O)cc1COc1ccccc1F | - | - | ? | - | - | -
Cc1cccc(CSc2nc(-c3cccc(C)c3)nc3c2Cc2c(CO)cnc(C)c2O3)c1 | - | . | - | - | - | .
Cc1ccc(NC(=O)N[C@H]2CC[C@@]34CCCN3C(=O)CCC[C@H]4[C@H]2C)cc1 | . | . | . | . | - | .
Cc1cc(NN=Cc2ccccn2)nc2ccccc12 | . | . | . | . | -100 | .
CC1CCCN(CCC(=O)c2ccc(Br)cc2)C1 (configuration not stated) | - | - | - | - | - | -
COc1ccc(S(=O)(=O)c2c(O)c3ccc(C(=O)Nc4cccc(F)c4)cc3[nH]c2=O)cc1 | - | - | - | - | - | -
Cc1c(O)c(CN2CCCC2)cc2c3c(c(=O)oc12)CCC3 | - | - | - | ? | - | -
CCn1cc(C(=O)NC(=S)Nc2ccccc2Br)cn1 | - | - | - | 79µM | - | -
Cn1c(O)c(N=NC(=O)c2ccccc2O)c2ccccc21 | ? | - | - | - | - | -
CC(C)CN(CCCNC(=O)c1cc(=O)[nH]c2ccc(S(=O)(=O)N3CCCCCC3)cc12)CC(C)C | - | . | - | - | - | .
Cn1ccnc1C(O)c1cc(C(C)(C)C)c(O)c(C(C)(C)C)c1 (configuration not stated) | ? | - | . | 18µM | ? | -
